Experimental data published in PubChem BioAssay (EPA / NIEHS).
Several values for one entry are separate records, joined by “and”; a condition that tells them apart may be missing. Equal values may be shown once. Results filed as inconclusive are left out. Activity calls are given as the source filed them. How the source made its calls, unless noted: active means hit-call score of the fitted dose curve at least 0.9, where 1 is the maximum; inconclusive means response in the unintended direction; inactive means score below 0.9.

Experiments:
[1] = CCTE_Deisenroth_5AR_NBTE_donor: CCTE's 5alpha-reductase NanoBRET Target Engagement Assay […], Deisenroth Lab (AID 2284319; active means hit-call score of the fitted dose curve at least 0.9, where 1 is the maximum; inactive means score below 0.9); conditions: actives raise or lower the signal
Method in brief: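 HEK293T cells were reverse transfected with an SRD5A2-NanoLuc vector for 20 h, exposed to test chemical (8 points, 10 nM - 29.9 uM) for 3 h, then testosterone tracer for 2 h more. Donor luminescence (460 nm) was read; bidirectional fit versus DMSO.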

[2] = CCTE_Deisenroth_5AR_NBTE_acceptor: CCTE's 5alpha-reductase NanoBRET Target Engagement Assay - Autofluorescence Screen, Deisenroth Lab (AID 2284321; active means hit-call score of the fitted dose curve at least 0.9, where 1 is the maximum; inactive means score below 0.9;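 further: compound fluorescence in the acceptor channel under 460 nm excitation flags autofluorescence artifacts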); conditions: actives raise or lower the signal
Method in brief: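 Autofluorescence counter-screen: chemicals at an assumed nominal 100 uM in DMSO were scanned in three independent runs with 460 nm excitation. Gain or loss of acceptor signal was fitted bidirectionally against DMSO.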

SRD5A2 (gene 6716) = test: CCTE_Deisenroth_5AR_NBTE_ratio: CCTE's 5alpha-reductase NanoBRET Target Engagement Assay - Ratio, Deisenroth Lab (AID 2284322; active means hit-call score of the fitted dose curve at least 0.9, where 1 is the maximum; inactive means score below 0.9); conditions: actives raise or lower the signal
Method in brief: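 HEK293T transiently expressing SRD5A2-NanoLuc; cells exposed to chemical (8-point, 10 nM - 29.9 uM) for 5 h total, testosterone tracer added for final 2 h. NanoBRET acceptor/donor ratio (650/460 nm), bidirectional fit vs DMSO.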

SERPINA7 (gene 6906) = test: CCTE_GLTED_hTBG: CCTE's human Thyroxine-binding Globulin (TBG) Inhibition Assay, Great Lakes Toxicology and Ecology Division (GLTED) Lab (AID 2284343);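 further: active chemicals lower fluorescence versus DMSO baseline by displacing probe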
Method in brief: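 Human TBG incubated 2 h with test chemical; displacement of ANSA probe read by fluorescence, 380 nm excitation/475 nm emission. Loss of signal relative to DMSO.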

[3] = IUF_NPC2-5_viability_120hr: Viability Assessment at 120 hours in the Leibniz Research Institute for Environmental Medicine (IUF) Neural Progenitor Cell Migration and Differentiation Assay (NPC2-5) (AID 2284312; active means hit-call score of the fitted dose curve at least 0.9, where 1 is the maximum; inactive means score below 0.9)
Method in brief: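 Human fetal neural progenitor spheres (0.3 mm) plated on poly-D-lysine/laminin in N2 differentiation medium, exposed 120 h with half-medium refresh at day 3. Viability by alamar blue resazurin fluorescence; 7 concentrations, DMSO max 0.1%.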

[4] = CCTE_Mundy_HCI_iCellGluta_NOG_NeuriteLength: CCTE's Neurite Outgrowth Assay in iCellGluta cells for Neurite Length, Mundy Lab (AID 2284318)
Method in brief: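 Automated high-content imaging of betaIII-tubulin (Alexa Fluor-488) and Hoechst-stained cells gave neurite length, normalized to the DMSO baseline.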

[5] = CCTE_Mundy_HCI_iCellGluta_NOG_NeuriteCount: CCTE's Neurite Outgrowth Assay in iCellGluta cells for Neurite Count, Mundy Lab (AID 2284342);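 further: chemical exposure about 48 hours starting 2 hours after plating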
[6] = CCTE_Mundy_HCI_iCellGluta_NOG_NeuronCount: CCTE's Neurite Outgrowth Assay in iCellGluta cells for Neuron Count, Mundy Lab (AID 2284340);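 further: cells fixed about 48 h after compound addition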
Method in brief: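 Neuron count read by automated high-content imaging of Hoechst 33342 and betaIII-tubulin/Alexa Fluor-488 labelling in human iPSC glutamatergic neurons. Activity fitted relative to DMSO.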

[7] = VALA_TUBIPS_Antagonist_TubuleLength: VALA Sciences human iPS-derived Endothelial Tubule Formation (TUBIPS) Antagonist Assay (AID 2284313)
Method in brief: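 Cells grown 3 days with 10 ng/ml VEGF, then exposed to compounds in VEGF medium for another 3 days. After fixation, nuclear stain and CD31 immunofluorescence imaging gave mean total tubule length against 0.1% DMSO; suramin (100 uM) inhibition control.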

[8] = VALA_MIGHUV2_Bcatenin: VALA Sciences human Umbilical Vein Endothelial Cell Migration (MIGHUV) Assay, Nuclear Translocation of beta-Catenin after Recovery (AID 2284315)
Method in brief: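 HUVEC (4000 cells/well) scratch-wounded, dosed within 30 min over 6 concentrations in triplicate, recovered 24 h. After fixation, Hoechst and anti-beta-catenin immunofluorescence imaged for nuclear CTNB. Gain of signal versus 0.1% DMSO.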

[9] = VALA_MIGHUV2_WoundArea: VALA Sciences human Umbilical Vein Endothelial Cell Migration (MIGHUV) Assay, Area of Scratch Wound after Recovery (AID 2284316)
Method in brief: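 HUVEC seeded at 9000 cells/well, scratched after 24 h; test chemical added within 30 min, 6-point concentration response in triplicate (0.1% DMSO vehicle). After 24 h wound recovery, cells fixed and Hoechst-stained nuclei in wound area imaged; Cytochalasin D reference control.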

[10] = VALA_MIGHUV1_ScratchOnly_WoundArea: VALA Sciences human Umbilical Vein Endothelial Cell Migration (MIGHUV) Assay, Area of Scratch Wound Inhibited Recovery (AID 2284336)
Method in brief: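 HUVEC monolayers (9000 cells/well) were scratched after 24 h, dosed within 30 min (six concentrations, triplicate, 0.1% DMSO), allowed 24 h recovery, then fixed. Hoechst-stained nuclei in the wound imaged; cytochalasin D as reference.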

[11] = VALA_TUBHUV_Agonist_TubuleLength: VALA Sciences human Umbilical Vein Endothelial Tubule Formation (TUBHUV) Agonism Assay (AID 2284337)
Method in brief: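 HUVEC co-cultured with fibroblasts (1:3) 3 days in 10 ng/ml VEGF, then 3 days with compound plus VEGF; 0.1 % DMSO neutral control. Fixed, nuclear and CD31 stained; tubule length by fluorescence imaging.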

[12] = VALA_TUBIPS_Agonist_CellCount: Viability Assessment in the VALA Sciences human iPS-derived Endothelial Tubule Formation (TUBIPS) Agonism Assay (AID 2284338)
[13] = VALA_TUBIPS_Antagonist_CellCount: Viability Assessment in the VALA Sciences human iPS-derived Endothelial Tubule Formation (TUBIPS) Antagonism Assay (AID 2284335)
[14] = VALA_MIGHUV1_ScratchOnly_CellCount: Viability Assessment in the VALA Sciences human Umbilical Vein Endothelial Cell Migration (MIGHUV) Assay, Scratch Wound Inhibited Recovery (AID 2284327)
Method in brief: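 HUVEC scratched after 24 h culture, chemical added within 30 min at 6 concentrations in triplicate (0.1% DMSO vehicle). After 24 h recovery, fixed cells were counted by Hoechst nuclear imaging in the wound area.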

[15] = TAMU_PeakParms_SingleDonor1434_Asystole: Texas A&M University (TAMU) 1.5-hr Human Induced Pluripotent Stem Cell (iPSC)-derived Cardiomyocytes Calcium (Ca+2) Flux Assay for Cardiotoxicity: Asystole (quiescence of beating) (AID 2284328)
Method in brief: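 Donor 1434 iPSC-cardiomyocytes exposed 90 min at 37C, 5% CO2, to 0.2, 1, 10 and 100 uM in 0.5% DMSO. Ca2+ dye fluorescence gave average peak frequency; POD is EC95, a 95% beat-rate drop versus controls.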

[16] = VALA_MIGHUV2_CellCount: Viability Assessment in the VALA Sciences human Umbilical Vein Endothelial Cell Migration (MIGHUV) Assay, Area of Scratch Wound after Recovery (AID 2284314)
Method in brief: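 Scratch-wounded HUVEC monolayers received test chemical within 30 min, 6-point concentration response in triplicate, 0.1 % DMSO vehicle. After 24 h wound recovery, fixed cells were Hoechst-stained and nuclei imaged; loss of signal versus DMSO indicates reduced viability.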

[17] = VALA_TUBHUV_Antagonist_TubuleLength: VALA Sciences human Umbilical Vein Endothelial Tubule Formation (TUBHUV) Antagonism Assay (AID 2284325)
Method in brief: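 HUVEC–HDF co-culture (1:3) pre-grown 3 days with 10 ng/ml VEGF, then 3 days with compound plus VEGF. Fixed, nuclear and CD31 stained; total tubule length by imaging versus 0.1% DMSO; suramin 100 uM positive control.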

IYD (gene 389434) = test: CCTE_GLTED_hIYD: CCTE's human Iodotyrosine Deiodinase (xIYD) Inhibition Assay, Great Lakes Toxicology and Ecology Division (GLTED) Lab (AID 2284317);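 further: cell-free human IYD enzyme made in baculovirus insect cells; iodide freed from monoiodotyrosine measured by cerium arsenite color change at 420 nm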
Method in brief: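 hIYD: baculovirus-expressed human IYD deiodinated monoiodotyrosine for 3 h with test chemical; free iodide was measured by Sandell-Kolthoff absorbance at 420 nm and normalized to MNT and DMSO/NaOH controls.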

Measured: AC50

C[Si](Cn1cncn1)(c1ccc(F)cc1)c1ccc(F)cc1
inactive: [1] | [2] | SRD5A2 (gene 6716)
active: SERPINA7 (gene 6906) 4.09 µM

CN1COCN(Cc2cnc(Cl)s2)C1=N[N+](=O)[O-]
inactive: [3] | [4] | [5]

CC(C)N(C(=O)SCC(Cl)=C(Cl)Cl)C(C)C
active: [4] 20.2 µM | [6] 22.4 µM | [5] 23.2 µM
inactive: [3] | [1] | [2] | SRD5A2 (gene 6716)

CCCSP(=O)(OCC)Oc1ccc(Br)cc1Cl (stereo unspecified)
active: SERPINA7 (gene 6906) 14.1 µM

CCOC(=O)CC(SP(=O)(OC)OC)C(=O)OCC (stereo unspecified)
inactive: [3]

S=C1NCCN1
inactive: [3] | [7] | [8] | [9] | [4] | [10] | [11] | [12] | [6] | [5]

COP(=O)(NC(C)=O)SC (stereo unspecified)
inactive: [3] | [6] | [5]

O=C(O)c1cc(Oc2ccc(C(F)(F)F)cc2Cl)ccc1[N+](=O)[O-]
active: SERPINA7 (gene 6906) 4.45 µM

CC1=NNC(=O)N(/N=C/c2cccnc2)C1
inactive: [3] | [7] | [9] | [4] | [13] | [10] | [11] | [12] | [6] | [5]

COP(=O)(OC)OC(Br)C(Cl)(Cl)Br (stereo unspecified)
inactive: [3] | [1] | [2] | SRD5A2 (gene 6716)
active: [4] 13.5 µM | [6] 21.7 µM | [5] 16.4 µM

CCOP(=S)(OCC)SCCSCC
inactive: [3] | [6]
active: SERPINA7 (gene 6906) 13.9 µM

CN(C)[C@@H]1C(=O)C(C(N)=O)=C(O)[C@@]2(O)C(=O)C3=C(O)c4c(O)cccc4[C@@](C)(O)[C@H]3[C@H](O)[C@@H]12
inactive: [3] | [1] | [2] | SRD5A2 (gene 6716) | [14] | [13]
active: [9] 50 µM | [4] 24.6 µM | [10] 90.1 µM | [11] 7.49 µM | [12] 9.92 µM | [6] 13.4 µM | [5] 19.9 µM

CCOP(=S)(OCC)Oc1cc(C)nc(C(C)C)n1
inactive: [3]

CC(=NC#N)N(C)Cc1ccc(Cl)nc1
inactive: [3] | [6] | [5]

Cc1ccn2nc(S(=O)(=O)Nc3c(F)cccc3F)nc2n1
inactive: SERPINA7 (gene 6906)

CC[C@H](C)[C@H]1O[C@]2(C=C[C@@H]1C)C[C@@H]1C[C@@H](C/C=C(\C)[C@@H](O[C@H]3C[C@H](OC)[C@@H](O[C@H]4C[C@H](OC)[C@@H](NC)[C@H](C)O4)[C@H](C)O3)[C@@H](C)/C=C/C=C3\CO[C@@H]4[C@H](O)C(C)=C[C@@H](C(=O)O1)[C@]34O)O2
active: [3] 1.14 µM and 2.1 µM | [4] 0.811 µM | [1] 14.2 µM | [2] 10 µM | SRD5A2 (gene 6716) 16.6 µM | [6] 0.896 µM | [5] 0.824 µM

C=C(C)[C@H]1Cc2c(ccc3c2O[C@@H]2COc4cc(OC)c(OC)cc4[C@@H]2C3=O)O1
inactive: [1] | [2]
active: [3] 267 nM and 1.57 nM | [4] 0.121 µM | SRD5A2 (gene 6716) 30.6 µM | [15] 0.01 µM | [6] 0.0672 µM | [5] 0.907 µM

O=[N+]([O-])c1cc(C(F)(F)F)c(Cl)c([N+](=O)[O-])c1Nc1ncc(C(F)(F)F)cc1Cl
active: [3] 1.4 µM | [4] 0.714 µM | [6] 3.14 µM | [5] 0.937 µM | SERPINA7 (gene 6906) 0.388 µM
inactive: [16] | [17] | [10] | [12]

CCCCSP(=O)(SCCCC)SCCCC
inactive: [3] | IYD (gene 389434) | [4] | [5]
active: [6] 49.9 µM

CSC1=N[C@@](C)(c2ccccc2)C(=O)N1Nc1ccccc1
inactive: [3] | [4] | [1] | [2] | SRD5A2 (gene 6716) | [6] | [5]

CCCCN(CC)c1c([N+](=O)[O-])cc(C(F)(F)F)cc1[N+](=O)[O-]
active: SERPINA7 (gene 6906) 2.78 µM

CCCSP(=O)(OCC)SCCC
inactive: [3] | [4] | [6] | [5]

CCOP(=O)(OCC)Oc1cc(C)nc(C(C)C)n1
inactive: [3] | IYD (gene 389434) | [4] | [6] | [5]

COP(=O)(OC)C(O)C(Cl)(Cl)Cl (stereo unspecified)
inactive: [3]

CON=C(C(=O)OC)c1ccccc1CON=C(C)c1cccc(C(F)(F)F)c1
active: [4] 13.3 µM | [6] 50 µM | [5] 24.6 µM
inactive: [3]

C[N+]1(C)CCCCC1
inactive: [3] | [6] | [5]

FC(F)C(F)(F)OCC(Cn1cncn1)c1ccc(Cl)cc1Cl (stereo unspecified)
active: SERPINA7 (gene 6906) 10.1 µM

N#CSCSC#N
inactive: [1] | [2]
active: SRD5A2 (gene 6716) 19.5 µM

CCOP(=S)(OCC)Oc1ccc([N+](=O)[O-])cc1
inactive: [4] | [15] | [6] | [5]
active: SERPINA7 (gene 6906) 11.6 µM

CC(C)[C@H](C(=O)O[C@H](C#N)c1cccc(Oc2ccccc2)c1)c1ccc(Cl)cc1
inactive: IYD (gene 389434)

CCC(CC)Nc1c([N+](=O)[O-])cc(C)c(C)c1[N+](=O)[O-]
inactive: [1] | [2] | SRD5A2 (gene 6716)
active: SERPINA7 (gene 6906) 1.64 µM

CCCOCC(=Nc1ccc(Cl)cc1C(F)(F)F)n1ccnc1
inactive: IYD (gene 389434)

CCOP(=S)(Oc1cnc(C(C)(C)C)nc1)OC(C)C (stereo unspecified)
active: [4] 21 µM | [6] 16 µM | [5] 23.9 µM | SERPINA7 (gene 6906) 16.7 µM
inactive: [3]

CCOP(=O)(NC(C)C)Oc1ccc(SC)c(C)c1 (stereo unspecified)
active: [6] 51 µM | SERPINA7 (gene 6906) 14.6 µM
inactive: [3] | [4] | [5]

CCOP(=S)(OCC)OC(Cl)C(Cl)(Cl)Cl (stereo unspecified)
inactive: [3] | [4] | [6] | [5]
